According to the supplement of paper PMC10849652:
The full data set covers some 7,900 targets. This sample favours those with a hit. About 0.6% of all pairs of compound and target were hits.

Columns and labels:
Assay in all cases: log2 fold change, soluble protein after heating vs DMSO (PISA); higher = thermal stabilisation; K562 cells, 10 uM, 30 min; active = over 0.2 and 3.5 SD of the protein, either way, in both replicates (recomputed)
[1] = compound: Cc1ccc(NC(=O)c2ccc(CN3CC[C@H](N(C)C)C3)c(C(F)(F)F)c2)cc1Nc1nccc(-c2cncnc2)n1 [bafetinib]
Method in brief: (§1)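 K562 cells at 2×10^6 cells/mL were treated for 30 min with 10 μM compound, and aliquots were heated for 3 min over 48°C-58°C before pooling. Extraction used PBS with 0.5% NP-40 at 4°C, and soluble protein was the supernatant after 21,000xg for 90 min, measured by TMTpro 16plex LC-MS/MS with channel sums equalised. Thermal stability values, relative to control samples and from duplicates, are log2 fold changes.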

[2] = compound: Cc1cccc(CC(=O)N2CCc3c2ccc(-c2cn(C)c4ncnc(N)c24)c3F)n1
Method in brief: as §1

[3] = compound: Cc1cn(-c2cc(NC(=O)c3ccc(C)c(Nc4nccc(-c5cccnc5)n4)c3)cc(C(F)(F)F)c2)cn1 [nilotinib]
Method in brief: as §1

[4] = compound: Cc1nc(Nc2n[nH]c3c2CN(C(=O)N[C@H](CN(C)C)c2ccccc2)C3(C)C)c2sccc2n1
Method in brief: as §1

[5] = compound: Cc1nc(Nc2ncc(C(=O)Nc3c(C)cccc3Cl)s2)cc(N2CCN(CCO)CC2)n1 [dasatinib]
Method in brief: as §1

[6] = compound: Cc1ncc(-c2ccnc(Nc3ccc(S(C)(=O)=O)cc3)n2)n1C(C)C
Method in brief: as §1

[7] = compound: Cn1cc(-c2ccc3c(c2)CCN3C(=O)Cc2cccc(C(F)(F)F)c2)c2c(N)ncnc21
Method in brief: as §1

[8] = compound: Cn1cc(-c2ccc3nnc(C(F)(F)c4ccc5ncccc5c4)n3n2)cn1
Method in brief: as §1

[9] = compound: Cn1cncc1[C@@](N)(c1ccc(Cl)cc1)c1ccc2c(c1)c(-c1cccc(Cl)c1)cc(=O)n2C [tipifarnib]
Method in brief: as §1

[10] = compound: FC(F)(F)c1ccc(/C=C/c2nc(COc3ccc(CCCCn4ccnn4)cc3)co2)cc1 [mubritinib]
Method in brief: as §1

[11] = compound: NC(=O)Nc1cc(-c2cccc(F)c2)sc1C(=O)N[C@H]1CCCNC1
Method in brief: as §1

[12] = compound: NC(=O)c1cnc(N[C@@H]2CCCC[C@@H]2N)nc1Nc1cccc(-n2nccn2)c1
Method in brief: as §1

[13] = compound: NC1(c2ccc(-c3nc4ccn5c(=O)[nH]nc5c4cc3-c3ccccc3)cc2)CCC1
Method in brief: as §1

[14] = compound: NCC(=O)Nc1ccc(-n2nc(C(F)(F)F)cc2-c2ccc3c(ccc4ccccc43)c2)cc1
Method in brief: as §1

[15] = compound: Nc1ccccc1NC(=O)c1ccc(CNC(=O)OCc2cccnc2)cc1 [entinostat]
Method in brief: as §1

[16] = compound: O=C(CCCCCCC(=O)Nc1ccccc1)NO [vorinostat]
Method in brief: as §1

[17] = compound: O=C(CCCCCCNC(=O)c1cnc(N(c2ccccc2)c2ccccc2Cl)nc1)NO [citarinostat]
Method in brief: as §1

[18] = compound: O=C(O)c1ccc2c(c1)nc(Nc1cccc(Cl)c1)c1ccncc12 [silmitasertib]
Method in brief: as §1

[19] = compound: O=C1NC(=O)C(c2cnc3ccccn23)=C1c1cn2c3c(cc(F)cc13)CN(C(=O)N1CCCCC1)CC2
Method in brief: as §1

[20] = compound: c1cc(OCCN2CCCCC2)cc(-c2n[nH]c3ccc(-c4nnc[nH]4)cc23)c1
Method in brief: as §1

Measured: log2 fold change

PSMC3 (UniProt P17980)
Chain of UniProt P17980 (P17980 whole entry, looked up): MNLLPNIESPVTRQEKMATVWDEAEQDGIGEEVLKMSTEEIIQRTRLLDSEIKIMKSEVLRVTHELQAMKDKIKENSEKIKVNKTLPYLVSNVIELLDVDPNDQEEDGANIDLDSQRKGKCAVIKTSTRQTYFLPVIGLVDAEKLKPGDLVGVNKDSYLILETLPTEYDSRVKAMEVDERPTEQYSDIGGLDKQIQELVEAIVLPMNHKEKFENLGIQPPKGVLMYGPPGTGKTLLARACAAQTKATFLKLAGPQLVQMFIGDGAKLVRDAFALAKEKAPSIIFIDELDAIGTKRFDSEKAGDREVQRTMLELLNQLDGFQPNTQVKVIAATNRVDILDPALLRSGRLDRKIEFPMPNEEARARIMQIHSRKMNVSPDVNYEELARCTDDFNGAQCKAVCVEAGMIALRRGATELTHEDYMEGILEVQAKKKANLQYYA
inactive: [1] 0.072 | [2] -0.033 | [3] -0.004 | [4] 0.059 | [5] 0.016 | [6] -0.017 | [7] -0.1 | [8] -0.005 | [9] 0.124 | [10] -0.016 | [11] 0.014 | [12] -0.011 | [13] 0.046 | [14] 0.078 | [15] -0.024 | [16] -0.017 | [17] -0.053 | [18] -0.018 | [19] 0.049 | [20] -0.092

PRKACB isoform 2 (UniProt P22694)
inactive: [1] -0.06 | [2] 0.04 | [3] -0.021 | [5] -0.021 | [6] -0.037 | [7] -0.013 | [8] -0.004 | [9] -0.144 | [10] 0.051 | [11] 0.078 | [12] -0.11 | [13] -0.173 | [14] -0.02 | [15] 0.001 | [16] 0.04 | [17] 0.015 | [18] -0.002 | [19] -0.119 | [20] -0.065
active: [4] 0.647

POLD1 (UniProt P28340)
inactive: [1] -0.055 | [2] 0.023 | [3] -0.03 | [4] -0.006 | [5] -0.049 | [6] -0.052 | [7] 0.063 | [8] 0.01 | [9] -0.066 | [10] 0.006 | [11] -0.01 | [12] -0.027 | [13] -0.095 | [14] -0.007 | [15] 0.005 | [16] -0.098 | [17] 0.117 | [18] 0.03 | [19] -0.122 | [20] -0.011

PDCD4 (UniProt Q53EL6)
Chain of UniProt Q53EL6 (Q53EL6 whole entry, looked up): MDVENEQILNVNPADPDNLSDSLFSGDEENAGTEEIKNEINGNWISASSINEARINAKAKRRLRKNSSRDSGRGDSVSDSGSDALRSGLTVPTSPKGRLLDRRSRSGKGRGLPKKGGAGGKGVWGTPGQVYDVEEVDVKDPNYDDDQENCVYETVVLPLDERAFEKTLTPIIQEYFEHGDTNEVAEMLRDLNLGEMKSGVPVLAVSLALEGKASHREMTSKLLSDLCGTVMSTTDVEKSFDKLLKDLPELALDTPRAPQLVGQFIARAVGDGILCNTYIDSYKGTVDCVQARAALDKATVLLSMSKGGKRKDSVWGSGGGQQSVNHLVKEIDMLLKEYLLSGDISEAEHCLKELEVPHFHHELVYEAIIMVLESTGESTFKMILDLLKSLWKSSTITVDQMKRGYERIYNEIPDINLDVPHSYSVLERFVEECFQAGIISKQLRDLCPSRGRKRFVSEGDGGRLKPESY
inactive: [1] 0.065 | [2] -0.014 | [3] 0.017 | [4] 0.025 | [5] -0.144 | [6] 0.144 | [7] 0.022 | [8] 0.077 | [9] -0.172 | [10] 0.104 | [11] -0.001 | [12] 0.011 | [13] -0.087 | [14] -0.064 | [15] -0.044 | [16] 0.042 | [17] 0.059 | [18] 0.145 | [19] -0.041 | [20] 0.092

PTRHD1 (UniProt Q6GMV3)
Chain of UniProt Q6GMV3 (Q6GMV3 whole entry, looked up): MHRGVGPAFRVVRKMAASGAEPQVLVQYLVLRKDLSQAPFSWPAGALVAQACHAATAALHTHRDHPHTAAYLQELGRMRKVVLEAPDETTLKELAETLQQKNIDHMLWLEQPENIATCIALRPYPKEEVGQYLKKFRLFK
active: [8] 0.332
inactive: [1] -0.067 | [2] 0.024 | [3] 0.08 | [4] -0.032 | [5] -0.007 | [6] -0.061 | [7] 0.111 | [9] 0.028 | [10] 0.043 | [11] -0.02 | [12] 0.037 | [13] -0.009 | [14] 0.03 | [15] 0.095 | [16] -0.099 | [17] 0.026 | [18] -0.006 | [19] -0.065 | [20] -0.006

PTP4A1 (UniProt Q93096)
Chain of UniProt Q93096 (Q93096 whole entry, looked up): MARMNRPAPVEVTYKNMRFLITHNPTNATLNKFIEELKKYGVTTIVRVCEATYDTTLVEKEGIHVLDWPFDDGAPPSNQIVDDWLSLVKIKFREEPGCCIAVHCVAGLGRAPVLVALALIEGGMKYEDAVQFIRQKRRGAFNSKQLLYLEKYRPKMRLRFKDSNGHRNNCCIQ
inactive: [1] -0.023 | [2] 0.013 | [3] 0.039 | [4] -0.049 | [5] 0.108 | [7] 0.181 | [8] 0.093 | [9] -0.005 | [10] 0.074 | [11] -0.035 | [12] -0.202 | [13] -0.007 | [14] 0.016 | [15] 0.039 | [16] -0.029 | [17] 0.063 | [18] -0.001 | [19] -0.075 | [20] 0.059
active: [6] -0.299

PRKAR1B (UniProt P31321)
Chain of UniProt P31321 (P31321 whole entry, looked up): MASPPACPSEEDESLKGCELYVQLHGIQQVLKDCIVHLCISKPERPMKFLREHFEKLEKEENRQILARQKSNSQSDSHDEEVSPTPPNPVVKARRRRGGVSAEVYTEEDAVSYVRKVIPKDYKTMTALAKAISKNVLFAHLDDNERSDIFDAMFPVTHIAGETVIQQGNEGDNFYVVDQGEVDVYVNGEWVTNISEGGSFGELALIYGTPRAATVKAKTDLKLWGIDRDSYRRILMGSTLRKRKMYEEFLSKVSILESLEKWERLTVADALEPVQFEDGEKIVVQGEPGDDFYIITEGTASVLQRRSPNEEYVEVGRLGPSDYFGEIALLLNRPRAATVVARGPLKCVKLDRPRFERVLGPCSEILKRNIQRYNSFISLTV
inactive: [1] 0.132 | [2] -0.015 | [3] 0.062 | [4] 0.012 | [5] -0.013 | [6] 0.097 | [7] 0.018 | [8] 0.126 | [9] 0.147 | [10] -0.286 | [11] 0.001 | [12] 0.085 | [13] 0.129 | [14] 0.045 | [15] -0.015 | [16] -0.031 | [17] 0 | [18] 0.07 | [19] 0.024 | [20] -0.142

PPIL4 (UniProt Q8WUA2)
Chain of UniProt Q8WUA2 (Q8WUA2 whole entry, looked up): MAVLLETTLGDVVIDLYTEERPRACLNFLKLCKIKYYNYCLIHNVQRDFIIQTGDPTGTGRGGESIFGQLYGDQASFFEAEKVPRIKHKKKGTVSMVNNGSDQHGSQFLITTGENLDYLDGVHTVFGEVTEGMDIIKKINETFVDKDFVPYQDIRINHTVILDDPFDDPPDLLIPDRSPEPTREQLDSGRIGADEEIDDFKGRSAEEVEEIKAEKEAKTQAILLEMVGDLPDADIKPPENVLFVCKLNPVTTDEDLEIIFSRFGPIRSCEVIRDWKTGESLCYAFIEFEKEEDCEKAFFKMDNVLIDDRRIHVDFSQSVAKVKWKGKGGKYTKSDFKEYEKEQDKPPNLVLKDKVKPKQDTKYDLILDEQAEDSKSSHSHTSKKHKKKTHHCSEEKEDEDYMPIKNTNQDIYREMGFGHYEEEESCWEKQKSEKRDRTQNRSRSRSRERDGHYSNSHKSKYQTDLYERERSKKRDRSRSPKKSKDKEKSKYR
inactive: [1] -0.001 | [2] 0.002 | [3] 0.002 | [5] -0.065 | [6] -0.113 | [7] -0.031 | [8] -0.018 | [9] -0.01 | [10] 0.005 | [11] -0.021 | [12] -0.085 | [13] 0.002 | [14] -0.071 | [15] 0.011 | [16] 0.016 | [17] 0.033 | [18] -0.005 | [19] -0.005 | [20] -0.1
active: [4] -0.483

PMPCA (UniProt Q10713)
active: [5] 0.54 | [9] 0.285
inactive: [1] 0.063 | [2] 0.016 | [3] 0.024 | [4] 0.057 | [6] -0.096 | [7] 0.067 | [8] 0.04 | [10] 0.087 | [11] -0.091 | [12] -0.059 | [13] -0.02 | [14] -0.053 | [15] -0.018 | [16] -0.016 | [17] 0.017 | [18] -0.061 | [19] 0.01 | [20] 0.015

PARP1 (UniProt P09874)
Chain of UniProt P09874 (P09874 whole entry, looked up): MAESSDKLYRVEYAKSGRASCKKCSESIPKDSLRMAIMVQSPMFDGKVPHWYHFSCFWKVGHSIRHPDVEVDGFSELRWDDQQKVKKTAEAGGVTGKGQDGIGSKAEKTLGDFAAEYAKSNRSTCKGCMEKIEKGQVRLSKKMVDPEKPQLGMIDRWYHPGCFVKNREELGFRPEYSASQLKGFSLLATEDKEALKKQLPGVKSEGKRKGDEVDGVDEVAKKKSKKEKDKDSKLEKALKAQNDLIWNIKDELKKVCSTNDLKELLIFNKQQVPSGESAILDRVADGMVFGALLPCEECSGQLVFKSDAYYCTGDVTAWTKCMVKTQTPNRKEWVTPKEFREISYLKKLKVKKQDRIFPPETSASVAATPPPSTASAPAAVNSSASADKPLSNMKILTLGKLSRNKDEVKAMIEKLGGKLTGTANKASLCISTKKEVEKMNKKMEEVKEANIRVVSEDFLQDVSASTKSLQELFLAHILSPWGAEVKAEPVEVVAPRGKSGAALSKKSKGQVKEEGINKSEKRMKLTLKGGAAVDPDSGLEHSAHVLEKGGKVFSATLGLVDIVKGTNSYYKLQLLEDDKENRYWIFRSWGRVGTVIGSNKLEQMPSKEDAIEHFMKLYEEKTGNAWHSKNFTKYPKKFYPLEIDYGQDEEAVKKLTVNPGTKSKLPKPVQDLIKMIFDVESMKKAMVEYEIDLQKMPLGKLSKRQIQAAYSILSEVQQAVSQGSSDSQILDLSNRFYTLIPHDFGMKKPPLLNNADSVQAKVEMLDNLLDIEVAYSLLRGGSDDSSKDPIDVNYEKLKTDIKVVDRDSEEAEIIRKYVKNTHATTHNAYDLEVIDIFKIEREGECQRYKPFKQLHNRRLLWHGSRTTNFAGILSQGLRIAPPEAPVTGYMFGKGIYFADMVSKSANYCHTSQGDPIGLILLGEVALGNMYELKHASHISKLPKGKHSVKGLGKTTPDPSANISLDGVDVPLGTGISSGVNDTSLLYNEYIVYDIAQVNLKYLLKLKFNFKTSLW
inactive: [1] 0.05 | [2] -0.009 | [3] -0.028 | [4] -0.112 | [5] -0.245 | [6] 0.178 | [7] 0.026 | [8] 0.131 | [9] -0.117 | [10] 0.044 | [11] -0.128 | [12] -0.064 | [13] -0.102 | [14] -0.09 | [15] 0.142 | [16] 0.042 | [17] 0.091 | [18] 0.039 | [19] -0.173 | [20] 0

PRCP (UniProt P42785)
Chain of UniProt P42785 (P42785 whole entry, looked up): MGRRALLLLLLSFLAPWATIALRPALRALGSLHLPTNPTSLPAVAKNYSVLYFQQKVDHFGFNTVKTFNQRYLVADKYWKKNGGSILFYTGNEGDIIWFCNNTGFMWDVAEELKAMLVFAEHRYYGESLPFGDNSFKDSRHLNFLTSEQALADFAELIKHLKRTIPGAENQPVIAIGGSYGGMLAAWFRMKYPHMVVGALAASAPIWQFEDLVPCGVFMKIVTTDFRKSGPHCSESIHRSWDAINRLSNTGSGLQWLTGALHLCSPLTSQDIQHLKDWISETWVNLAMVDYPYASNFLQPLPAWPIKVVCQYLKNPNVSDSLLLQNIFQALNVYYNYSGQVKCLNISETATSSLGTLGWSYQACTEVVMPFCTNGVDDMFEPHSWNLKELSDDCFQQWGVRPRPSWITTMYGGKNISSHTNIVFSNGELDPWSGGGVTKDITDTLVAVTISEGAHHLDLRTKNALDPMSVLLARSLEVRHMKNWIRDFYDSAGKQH
inactive: [1] -0.209 | [2] -0.018 | [3] 0.011 | [4] 0.009 | [5] -0.021 | [6] -0.009 | [7] 0.02 | [8] 0.008 | [9] 0.055 | [10] 0.057 | [11] 0.013 | [12] 0.005 | [13] -0.106 | [14] 0.008 | [15] 0.035 | [16] 0.005 | [17] 0.028 | [18] 0 | [19] -0.014 | [20] 0.044

POLR3K (UniProt Q9Y2Y1)
Chain of UniProt Q9Y2Y1 (Q9Y2Y1 whole entry, looked up): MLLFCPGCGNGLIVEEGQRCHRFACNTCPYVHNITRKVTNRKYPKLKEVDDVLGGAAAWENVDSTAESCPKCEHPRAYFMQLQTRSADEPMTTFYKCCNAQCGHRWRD
inactive: [1] -0.006 | [2] -0.039 | [3] 0.035 | [4] -0.003 | [5] 0.098 | [6] 0.01 | [7] -0.02 | [8] -0.021 | [9] 0.033 | [10] -0.088 | [11] 0.045 | [12] 0.007 | [13] 0.057 | [14] 0.057 | [15] 0.009 | [16] -0.003 | [17] -0.025 | [18] 0.013 | [19] -0.028 | [20] 0.025

PIR (UniProt O00625)
Chain of UniProt O00625 (O00625 whole entry, looked up): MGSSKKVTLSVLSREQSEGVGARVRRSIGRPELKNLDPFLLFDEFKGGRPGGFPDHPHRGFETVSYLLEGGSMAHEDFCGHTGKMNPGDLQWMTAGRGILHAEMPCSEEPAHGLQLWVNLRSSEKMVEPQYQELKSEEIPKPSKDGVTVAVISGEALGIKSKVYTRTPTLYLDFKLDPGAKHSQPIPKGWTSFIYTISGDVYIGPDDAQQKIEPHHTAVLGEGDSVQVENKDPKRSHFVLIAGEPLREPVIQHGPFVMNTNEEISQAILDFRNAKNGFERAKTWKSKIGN
inactive: [1] -0.073 | [2] 0.001 | [3] 0.009 | [4] -0.006 | [5] -0.044 | [6] -0.014 | [7] -0.003 | [8] 0.028 | [9] -0.069 | [10] 0.11 | [11] -0.047 | [12] -0.053 | [13] -0.195 | [14] -0.024 | [15] -0.022 | [17] -0.014 | [18] -0.038 | [19] -0.012
active: [16] -0.625 | [20] 0.253

PSMD13 (UniProt Q9UNM6)
Chain of UniProt Q9UNM6 (Q9UNM6 whole entry, looked up): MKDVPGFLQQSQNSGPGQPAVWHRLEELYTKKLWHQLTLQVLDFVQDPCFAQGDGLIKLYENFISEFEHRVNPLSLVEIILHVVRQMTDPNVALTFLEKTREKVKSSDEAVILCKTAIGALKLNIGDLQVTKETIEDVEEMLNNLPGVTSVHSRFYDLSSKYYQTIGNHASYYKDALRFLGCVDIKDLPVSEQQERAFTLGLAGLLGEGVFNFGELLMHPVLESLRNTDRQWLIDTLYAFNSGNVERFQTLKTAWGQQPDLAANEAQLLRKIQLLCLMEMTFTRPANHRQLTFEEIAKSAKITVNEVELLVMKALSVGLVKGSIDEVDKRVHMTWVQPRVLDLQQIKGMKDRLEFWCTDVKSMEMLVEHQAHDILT
inactive: [1] 0.126 | [2] 0.003 | [3] -0.002 | [4] 0.082 | [5] 0.023 | [6] -0.018 | [7] -0.114 | [8] -0.008 | [9] 0.095 | [10] -0.019 | [11] -0.049 | [12] 0.015 | [13] -0.044 | [14] 0.006 | [15] -0.018 | [16] 0.001 | [17] -0.017 | [18] 0.033 | [19] 0.044 | [20] -0.108

PELO (UniProt Q9BRX2)
inactive: [1] 0.068 | [2] 0.155 | [3] -0.021 | [4] -0.067 | [5] -0.054 | [6] -0.02 | [7] 0.042 | [8] 0.061 | [9] -0.136 | [10] -0.111 | [11] -0.028 | [12] -0.089 | [13] -0.098 | [14] -0.174 | [15] 0.058 | [16] 0.064 | [17] 0.009 | [18] 0.054 | [19] 0.063 | [20] -0.057

PPP2R5E (UniProt Q16537)
Chain of UniProt Q16537 (Q16537 whole entry, looked up): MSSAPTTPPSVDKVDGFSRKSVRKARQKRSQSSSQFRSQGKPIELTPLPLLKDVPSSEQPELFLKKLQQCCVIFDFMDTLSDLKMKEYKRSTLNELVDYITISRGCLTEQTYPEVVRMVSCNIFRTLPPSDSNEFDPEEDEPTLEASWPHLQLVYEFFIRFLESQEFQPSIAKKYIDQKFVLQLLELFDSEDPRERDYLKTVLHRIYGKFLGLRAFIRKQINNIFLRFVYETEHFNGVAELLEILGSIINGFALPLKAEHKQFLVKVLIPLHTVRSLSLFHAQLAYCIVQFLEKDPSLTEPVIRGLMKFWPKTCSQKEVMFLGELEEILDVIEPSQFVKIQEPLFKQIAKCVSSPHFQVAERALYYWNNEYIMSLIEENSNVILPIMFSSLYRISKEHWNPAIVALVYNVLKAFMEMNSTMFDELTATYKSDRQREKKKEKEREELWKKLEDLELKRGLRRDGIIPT
inactive: [1] -0.023 | [2] -0.058 | [3] -0.11 | [4] 0.057 | [5] -0.074 | [6] -0.059 | [7] -0.049 | [8] -0.037 | [9] -0.159 | [10] 0.018 | [11] 0.015 | [12] -0.039 | [13] -0.078 | [14] -0.09 | [15] -0.021 | [16] 0.118 | [17] 0.058 | [18] -0.014 | [19] -0.016 | [20] 0.163
